Screens (PubChem)
Neddyl block: blocks human cullin neddylation | P61081+Q13564 | TR-FRET cullin neddylation, biochemical | inhibition, % at 25 µM | hit rate 0.58% among 360,000 | AID 651699; in the data active = inhibition above about 36%
GC-B act: GC-B (human) receptor activation; P20594; HEK293-GC-B cells, CNP EC30, cGMP TR-FRET; 0% at EC30 CNP, 100% saturating CNP; activation, % at 10 µM; hit rate 0.11% among 370,000; AID 1920062;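 active = activation at 10 µM reaching about 35% in either raw or pattern-adjusted values, limit read from the data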
Target sequence (P20594 whole entry, looked up): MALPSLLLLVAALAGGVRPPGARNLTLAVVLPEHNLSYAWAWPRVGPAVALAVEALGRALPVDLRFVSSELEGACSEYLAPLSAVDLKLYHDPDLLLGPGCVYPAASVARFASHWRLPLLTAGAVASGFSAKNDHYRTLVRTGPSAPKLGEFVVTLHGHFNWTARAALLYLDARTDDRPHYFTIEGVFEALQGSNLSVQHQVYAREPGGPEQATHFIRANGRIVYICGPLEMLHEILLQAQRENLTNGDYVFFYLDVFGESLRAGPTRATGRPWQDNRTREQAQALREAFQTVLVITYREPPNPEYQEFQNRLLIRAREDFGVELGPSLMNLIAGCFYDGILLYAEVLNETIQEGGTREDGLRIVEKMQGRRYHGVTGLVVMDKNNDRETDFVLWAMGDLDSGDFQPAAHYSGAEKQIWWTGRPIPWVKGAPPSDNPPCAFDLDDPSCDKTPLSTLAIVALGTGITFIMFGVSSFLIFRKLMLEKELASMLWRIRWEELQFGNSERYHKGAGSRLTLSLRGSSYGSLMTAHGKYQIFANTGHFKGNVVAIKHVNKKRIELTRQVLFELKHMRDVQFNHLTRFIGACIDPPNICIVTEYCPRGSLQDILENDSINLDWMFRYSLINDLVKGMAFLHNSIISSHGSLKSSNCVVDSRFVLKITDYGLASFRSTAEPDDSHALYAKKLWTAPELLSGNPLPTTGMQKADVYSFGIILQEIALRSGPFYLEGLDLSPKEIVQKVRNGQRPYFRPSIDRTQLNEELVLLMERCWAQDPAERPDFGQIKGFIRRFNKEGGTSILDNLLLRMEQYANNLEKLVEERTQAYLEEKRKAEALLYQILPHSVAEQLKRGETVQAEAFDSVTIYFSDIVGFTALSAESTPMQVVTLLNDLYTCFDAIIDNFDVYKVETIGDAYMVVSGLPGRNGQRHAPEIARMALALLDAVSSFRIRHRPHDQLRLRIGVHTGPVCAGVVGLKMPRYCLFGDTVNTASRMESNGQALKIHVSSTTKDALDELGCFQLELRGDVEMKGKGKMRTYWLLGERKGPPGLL
NPR1 activator: GC-A (human) enzyme activation. P16066. HEK293 GC-A cells, cGMP TR-FRET, EC30 ANP; 0% at EC30 ANP, 100% saturating ANP. activation, % at 10 µM. hit rate 0.14% among 370,000. AID 1671463; in the data active = activation above about 40%
NadD inh: inhibitors of Staphylococcus aureus NadD | hit rate 0.78% among 360,000 | purified NadD enzyme, colorimetric absorbance read-out | inhibition, % at 20 µM; in the data active = inhibition above about 26%
Neddyl inh conf: confirmation of human cullin neddylation inhibitors | hit rate 13% among 1,800 | calls only at 25 µM | AID 652217 | shares compounds with Neddyl block | TR-FRET cullin neddylation biochemical assay; in the data active = inhibition above about 40%;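 also: neddylation substrate is the cullin 1 ring ligase complex with SKP2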
Numbers without * were called inactive; i = inactive; / = no result given; + = active, no number. Sampled rows, rich in hits. Any-hit rate of the full collection: about 1.5%.

SMILES	Neddyl block	GC-B act	NPR1 activator	NadD inh	Neddyl inh conf
Cc1cc(=O)oc2cc(OC(C)C(=O)O)c(Cl)cc12 (configuration not stated)	36.5	0.2	2.9	-1.2	/
Cc1nc(Nc2cccc(C(C)O)c2)c2nnn(Cc3ccccc3F)c2n1 (configuration not stated)	40.0*	-1.0	3.6	-7.9	i
CCOc1ccccc1C(=O)Nc1cc2c(cc1N1CCCC1)n(CC)c(=O)n2CC	46.5*	-3.2	4.2	2.1	i
COC(=O)C1CN(Cc2ccc(F)cc2)CCS(=O)(=O)N1Cc1ccc(OC)cc1 (configuration not stated)	/	-10.5	-4.0	/	/
COc1ccc(CC(=O)N/N=C\c2cc(Br)c(O)c(Br)c2)cc1	45.4*	0.0	-4.7	7.2	+
CN(C(=O)COC(=O)c1ccc(-c2ccc(O)cc2)cc1)C1CCS(=O)(=O)C1 (configuration not stated)	38.5*	3.1	0.9	-4.0	i
COc1cc(/C=C/C(=O)NCc2ccccn2)cc(OC)c1OC	43.9*	-1.9	3.2	-6.6	i
NC(=O)N/N=C/c1cn(-c2ccccc2)nc1-c1cccs1	7.7	-7.0	-12.3	-2.7	/
CCCN(CCC)CCCNC(=O)c1cc2cc3ccc(OC)cc3nc2o1	36.2	-0.9	1.8	-8.6	/
Cc1csc2ncc(C(=O)NCc3ccco3)c(=O)n12	43.2*	2.7	5.6	7.0	i
COC(=O)C1CCN(C(=O)CCn2nnc(-c3cccs3)n2)CC1	/	10.9	3.1	/	/
O=C1CC(c2ccccc2)c2cc(O)ccc2O1 (configuration not stated)	3.5	/	/	0.8	/
COc1ccc(/C=N\NC(=O)CN2CCN(Cc3ccccc3)CC2)cc1OCc1ccccc1	/	-2.7	-1.0	/	/
COC(=O)C1=C(C)N(Cc2ccc(Br)cc2)C(=S)NC1c1cccc(F)c1 (configuration not stated)	/	-14.2	25.9	/	/
COc1ccc2oc(C(=O)NCc3ccccc3CN3CCCC3)c(C)c2c1	/	-0.5	0.4	1.1	/
Cc1ccc2[nH]c(=O)c(CN(Cc3ccc4c(c3)OCO4)Cc3nnnn3Cc3ccco3)cc2c1	10.0	-8.0	-10.1	15.6	/
O=C(/C=C/c1cccs1)Nc1nccs1	35.3	-1.3	1.8	8.2	/
COc1ccc(OC)c2c1C(=O)C(Cl)=C(Cl)C2=O	21.8	21.7	43.2*	-1.4	/
CC(=O)OC[C@H]1O[C@@H](Oc2cc(O)cc3oc(-c4ccc(O)cc4)cc(=O)c23)[C@H](O[C@@H]2O[C@@H](C)[C@H](O)[C@@H](O)[C@H]2O)[C@@H](O)[C@@H]1O	37.0*	1.8	2.5	-0.5	/
COCCNC(=O)c1c(N)[nH]c(C(=O)c2ccc(Br)cc2)c1-c1c(OC)ccc2ccccc12	/	-23.2	-31.1	/	/
O=C(N[C@@H](Cc1cccnc1)C(=O)N1CCC[C@H]1C(=O)NC1CCCC1)C1CC1	/	-6.3	-1.7	/	/
CCCC(C(=O)Nc1ccc2c(C)cc(=O)oc2c1)c1ccccc1 (configuration not stated)	41.7*	-7.7	-6.2	-5.9	i
COc1ccc(-c2cc(NCc3ccccn3)n3ncnc3n2)cc1	37.4*	4.7	0.4	-4.1	i
CNC(=O)COC(=O)c1ccc(-c2nc3ccccc3s2)s1	40.5*	-6.0	3.5	-8.7	i
CN1c2ccccc2C(O)=C(C(=S)Nc2ccc(F)c(Cl)c2)S1(=O)=O	44.3*	-1.6	4.4	5.7	i
SMILES	Neddyl block	GC-B act	NPR1 activator	NadD inh	Neddyl inh conf
OC(c1ccccc1)(c1ccccc1)c1cnc2ccccn12	/	-12.4	-6.2	/	/
COc1cc(C(CC(=O)N2CCCC2)c2c(OC)cc(OC)c3ccc(=O)oc23)cc(OC)c1OC (configuration not stated)	12.1	-18.1	-2.3	2.7	/
O=C(/C=C/c1ccccc1Cl)OCC(=O)N1CCCC1	-13.9	-1.5	5.2	1.0	/
O=S(=O)(c1ccc(S(=O)(=O)N2CCCC2)cc1)N1CCCCCC1	4.2	5.0	2.8	2.8	/
c1cnc2ccc(-c3ccc4ncccc4c3)cc2c1	44.5*	-12.3	-24.2	-3.1	i
COc1ccc(-n2nnc3c(SCC(=O)Nc4ccccc4F)ncnc32)cc1	42.4*	-3.3	-7.7	-1.9	i
O=C(OCCCN1CCC2(CCCCC2)C1=O)c1ccccc1	/	4.9	1.6	/	/
COc1ccc2c(C(=O)CN3CCSCC3)c[nH]c2c1	38.7*	-9.8	0.6	-5.7	i
Cc1cc(=O)oc2ccc(OC(C)C(=O)O)cc12 (configuration not stated)	45.6*	5.2	-0.1	-6.0	i
O=c1n(Cc2ccc(Cl)cc2)c2sc3c(c2c2ncnn12)CCCC3	-1.3	48.7*	34.4	12.8	/
Nn1c(SCC(=O)Nc2cccc3ccccc23)nnc1-c1n[nH]c2c1CCC2	/	-7.0	0.3	/	/
O=C(O)c1cc(-c2ccc3c(c2)OCO3)nc2ccc(Cl)cc12	53.9*	-1.8	1.1	-1.2	/
O=C(NC1CCCC1)[C@@H]1CCCN1C(=O)[C@@H](NC(=O)N1CCOCC1)C1CCCCC1	/	0.7	-0.7	/	/
COC(=O)c1sc2nc3c(cc2c1N)COC(C)(C)C3	51.8*	12.5	15.9	2.7	+
NC(CSC(c1ccccc1)(c1ccccc1)c1ccccc1)C(=O)O (configuration not stated)	4.2	-2.0	-1.0	21.6	/
COC(=O)[C@]1(CNC(C)=O)CC(=O)N(Cc2ccc(Cl)cc2)[C@@H]1c1ccc(OC)cc1	/	-11.6	-5.0	/	/
COc1ccccc1-c1cc(C(F)(F)F)nc(S(=O)(=O)CCCC(=O)N2CCCCC2C)n1 (configuration not stated)	34.4	8.7	77.7*	2.1	/
O=C(c1ccc(C(=O)N2CCCc3ccccc32)s1)N1CCCc2ccccc21	-1.3	3.3	-4.5	-0.2	/
COc1cccc(/C=C/C(=O)OCC(=O)Nc2cccc(S(=O)(=O)NC3=NCCCCC3)c2)c1	42.1*	7.6	-0.1	-4.4	/
O=C(NCCO)c1ccc(CSc2nc3ccccc3[nH]2)cc1	1.9	3.0	-2.1	-0.3	/
COC(=O)[C@]12C[C@H](CC(=O)NCc3cccc(C(F)(F)F)c3)C(=O)N(Cc3ccco3)C1=C[C@H](C1CCCC1)O[C@@H]2C	/	-1.7	-14.4	/	/
O=C(Nc1cc(Cl)cc(Cl)c1)c1coc(=O)c(Br)c1	40.1*	6.4	12.9	2.7	i
O=S1(=O)c2ccc(Br)cc2OC[C@H](Cc2ccccc2)N1Cc1cn(Cc2ccc(C(F)(F)F)cc2)nn1	/	3.5	1.3	/	/
CN(C)CCCNc1c2c(nc3cc(-c4cccc(F)c4)nn13)CCC2	43.0*	-12.0	-3.6	-0.4	i
CC(C)CN(CC(C)C)c1nc(N)c(C#N)c(CC#N)c1C#N	37.7*	18.2	14.9	-3.2	/
O=S1(=O)CC2c3ccc(F)cc3CN2CN1Cc1ccccc1 (configuration not stated)	/	1.0	1.4	/	/
C[C@H]1COc2cc(Br)ccc2S(=O)(=O)N1Cc1cn(CC2CCCCC2)nn1	/	-3.6	-9.5	/	/
O=C(CSc1nnc(-c2cccnc2)n1-c1ccccc1)Nc1ccc2c(c1)OCCO2	/	0.1	-2.6	/	/
